In PubChem BioAssay (Tox21):
A number with no mark means an inactive call. Active and inactive are the calls of the source. Calls come from the whole dose curve; as a rule, active = well fitted curve in the direction sought with a large enough effect in the repeat runs; inconclusive = weak or mixed curves; inactive = flat fitted curve, though single readings scatter.

Experiment: qHTS assay to test for compound auto fluorescence at 590 nm (red) in HEK293 cells (AID 720679)
Settings: red autofluorescence 540/590 nm; series mostly up to 91.3 µM; fluorescence, % of fluorescent control: at the top concentration
Method in brief: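 Plates of HEK293 cells (10% dialyzed FBS) are treated with 23 nL compound or DMSO vehicle after a 4-5 hr attachment period, incubated overnight at 37C, and read for red fluorescence at 540/590nm.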
% is set by controls: 0 for no effect and ±100 for the full control effect.

| Structure (SMILES) | fluorescence, % of fluorescent control | outcome |
| --- | --- | --- |
| O=C(O)Cc1cn(-c2ccccc2)nc1-c1ccc(Cl)cc1 | -0.0256% [at 46 µM] |  |
| CCCCCCOC(=O)CC | -0.388% |  |
| O=C(O)c1cc(Cl)cc([N+](=O)[O-])c1Cl | 0.453% |  |
| Nc1nnc(-c2cccc(Cl)c2Cl)c(N)n1 | -0.158% [at 46 µM] |  |
| CC(C(=O)O)c1ccc2c(c1)CC(=O)c1ccccc1S2 (stereo not given) | 0.142% [at 46 µM] |  |
| COCCOC(=O)C1=C(C)NC(C)=C(C(=O)OC(C)C)C1c1cccc([N+](=O)[O-])c1 (stereo not given) | -0.416% [at 46 µM] |  |
| COc1ccc(-c2cc(=O)c3c(O)cc(O[C@@H]4O[C@H](CO[C@@H]5O[C@@H](C)[C@H](O)[C@@H](O)[C@H]5O)[C@@H](O)[C@H](O)[C@H]4O)cc3o2)cc1O | 0.194% [at 46 µM] |  |
| CC(=O)NCc1c(I)c(NC(C)=O)c(I)c(C(=O)O)c1I | -0.239% [at 46 µM] |  |
| Cc1cccc(C)c1OCC(C)N (stereo not given) | -0.0067% [at 46 µM] |  |
| CC(C)NCC(O)COc1ccc(COCCOC(C)C)cc1 (stereo not given) |  | inactive |
| C[C@@H]1O[C@@H](O[C@@H]2[C@@H](O)[C@H](OCCc3ccc(O)c(O)c3)O[C@H](CO[C@@H]3O[C@H](CO)[C@@H](O)[C@H](O)[C@H]3O)[C@H]2OC(=O)/C=C/c2ccc(O)c(O)c2)[C@H](O)[C@H](O)[C@H]1O | -0.555% |  |
| CC(=O)/C=C/C1C(C)=CCC(C)C1(C)C (stereo not given) | -0.483% |  |
| Brc1ccc(-c2ccccc2)cc1 | 0.156% |  |
| C=C(C)C(=O)OCCNC(C)(C)C | -0.0032% |  |
| C=COCCOCCOCCOC=C | 0.273% |  |
| CC(=O)CCCCn1c(=O)c2c(ncn2C)n(C)c1=O | -0.0868% [at 18.6 µM] |  |
| FC(F)(F)c1ccccc1-n1ccnc1 | -0.215% [at 46 µM] |  |
| C=Cc1ccccn1 | 0.141% |  |

| Structure (SMILES) | fluorescence, % of fluorescent control | outcome |
| --- | --- | --- |
| CC(N)C(=O)OC(C)(C)Cc1ccc(Cl)cc1 (stereo not given) | 0.146% [at 46 µM] |  |
| CCO[Si](CCCS)(OCC)OCC | 0.0178% |  |
| NS(=O)(=O)c1ccc(NC(=O)CCC(=O)O)cc1 | -0.0911% [at 46 µM] |  |
| O=C(/N=N/C(=O)OCc1ccccc1)OCc1ccccc1 | -0.401% |  |
| CC(S)C(=O)NCC(=O)O (stereo not given) | 0.566% [at 46 µM] |  |
| C#CC(C)N(C)C(=O)Nc1ccc(Cl)cc1 (stereo not given) | -0.101% |  |
| Nc1ccc([N+](=O)[O-])c(N)c1 | 0.497% |  |
| CC(C)(C)NC(N)=O | 0.0315% |  |
| COC(=O)C1CC(=O)C(C(=O)OC)CC1=O (stereo not given) | 0.169% [at 3.72 µM] |  |
| Oc1cn2c(n1)Nc1ccc(Cl)c(Cl)c1C2 |  | inactive |
| CC1=CCC(C(C)C)=CC1 | 0.0635% |  |
| COCCOCCOCCOCCOCCO | -0.906% |  |
| O=C(c1ccc(O)cc1)c1ccc(O)c(O)c1O | -0.318% |  |
| O=C1O[C@@H]2[C@@H](O)[C@H](O)O[C@@H]2[C@H]1O |  | inactive |
| CC(=O)c1sc(C)nc1C | 0.0041% |  |
| CC(=O)Nc1ccc(S(=O)(=O)Nc2ccc([N+](=O)[O-])cc2)cc1 | 0.24% [at 46 µM] |  |
| CCOc1cc([N+](=O)[O-])c(OCC)cc1N1CCOCC1 | 0.103% |  |

Experiment: qHTS assay to test for compound auto fluorescence at 535 nm (green) in HEK293 cells (AID 720680)
Settings: green autofluorescence 485/535 nm; series mostly up to 91.3 µM; fluorescence, % of fluorescein: at the top concentration

| Structure (SMILES) | fluorescence, % of fluorescein | outcome |
| --- | --- | --- |
| O=C(O)Cc1cn(-c2ccccc2)nc1-c1ccc(Cl)cc1 | 0.0143% [at 46 µM] |  |
| CCCCCCOC(=O)CC | -0.0295% |  |
| O=C(O)c1cc(Cl)cc([N+](=O)[O-])c1Cl | -0.0126% |  |
| Nc1nnc(-c2cccc(Cl)c2Cl)c(N)n1 | -0.0248% [at 46 µM] |  |
| CC(C(=O)O)c1ccc2c(c1)CC(=O)c1ccccc1S2 (stereo not given) | -0.0412% [at 46 µM] |  |
| COCCOC(=O)C1=C(C)NC(C)=C(C(=O)OC(C)C)C1c1cccc([N+](=O)[O-])c1 (stereo not given) | 0.075% [at 46 µM] |  |
| COc1ccc(-c2cc(=O)c3c(O)cc(O[C@@H]4O[C@H](CO[C@@H]5O[C@@H](C)[C@H](O)[C@@H](O)[C@H]5O)[C@@H](O)[C@H](O)[C@H]4O)cc3o2)cc1O | -0.0351% [at 46 µM] |  |
| CC(=O)NCc1c(I)c(NC(C)=O)c(I)c(C(=O)O)c1I | -0.0921% [at 46 µM] |  |
| Cc1cccc(C)c1OCC(C)N (stereo not given) | 0.0781% [at 46 µM] |  |
| CC(C)NCC(O)COc1ccc(COCCOC(C)C)cc1 (stereo not given) |  | inactive |
| C[C@@H]1O[C@@H](O[C@@H]2[C@@H](O)[C@H](OCCc3ccc(O)c(O)c3)O[C@H](CO[C@@H]3O[C@H](CO)[C@@H](O)[C@H](O)[C@H]3O)[C@H]2OC(=O)/C=C/c2ccc(O)c(O)c2)[C@H](O)[C@H](O)[C@H]1O | -0.0303% |  |
| CC(=O)/C=C/C1C(C)=CCC(C)C1(C)C (stereo not given) | -0.0114% |  |
| Brc1ccc(-c2ccccc2)cc1 | -0.13% |  |
| C=C(C)C(=O)OCCNC(C)(C)C | -0.0088% |  |
| C=COCCOCCOCCOC=C | -0.0321% |  |
| CC(=O)CCCCn1c(=O)c2c(ncn2C)n(C)c1=O | 0.0863% [at 18.6 µM] |  |
| FC(F)(F)c1ccccc1-n1ccnc1 | -0.0001% [at 46 µM] |  |
| C=Cc1ccccn1 | 0.034% |  |

| Structure (SMILES) | fluorescence, % of fluorescein | outcome |
| --- | --- | --- |
| CC(N)C(=O)OC(C)(C)Cc1ccc(Cl)cc1 (stereo not given) | 0.0461% [at 46 µM] |  |
| CCO[Si](CCCS)(OCC)OCC | 0.0484% |  |
| NS(=O)(=O)c1ccc(NC(=O)CCC(=O)O)cc1 | 0.162% [at 46 µM] |  |
| O=C(/N=N/C(=O)OCc1ccccc1)OCc1ccccc1 | -0.0247% |  |
| CC(S)C(=O)NCC(=O)O (stereo not given) | -0.0168% [at 46 µM] |  |
| C#CC(C)N(C)C(=O)Nc1ccc(Cl)cc1 (stereo not given) | -0.0197% |  |
| Nc1ccc([N+](=O)[O-])c(N)c1 | 0.0504% |  |
| CC(C)(C)NC(N)=O | 0.0056% |  |
| COC(=O)C1CC(=O)C(C(=O)OC)CC1=O (stereo not given) | -0.0599% [at 3.72 µM] |  |
| Oc1cn2c(n1)Nc1ccc(Cl)c(Cl)c1C2 |  | inactive |
| CC1=CCC(C(C)C)=CC1 | -0.0568% |  |
| COCCOCCOCCOCCOCCO | -0.0212% |  |
| O=C(c1ccc(O)cc1)c1ccc(O)c(O)c1O | 0.006% |  |
| O=C1O[C@@H]2[C@@H](O)[C@H](O)O[C@@H]2[C@H]1O |  | inactive |
| CC(=O)c1sc(C)nc1C | 0.031% |  |
| CC(=O)Nc1ccc(S(=O)(=O)Nc2ccc([N+](=O)[O-])cc2)cc1 | -0.0076% [at 46 µM] |  |
| CCOc1cc([N+](=O)[O-])c(OCC)cc1N1CCOCC1 | 0.0459% |  |
